# Measured values published in PubChem BioAssay.
# The source made the active and inactive calls.
# Columns and labels:
# [1] = optical density shifts of acrAB sulA E. coli – strain DRC41, OD650, 48 h, E. coli filamentation inducer project, primary screen (AID 1152); conditions: higher = more signal, called active from +8 up or from −8 down;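 further: E. coli MC1000 strain DRC41 lacking acrAB efflux pump and sulA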
# [2] = probe aLefty1 binding on compound microarray – biochemical, small-molecule microarray, 635/667 nm fluorescence, primary screen (AID 1153); conditions: higher = more signal;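 further: score merges spot fluorescence with signal-to-noise ratio from the scanned slide images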
# [3] = plasmodial surface anion channel blockers, osmotic lysis – cell-based, P. falciparum Indochina, OD700, 1 h, primary screen (AID 1154); conditions: P. falciparum Indochina infected RBC osmotic lysis, higher = more signal, called active from +8 up or from −8 down
# [4] = plasmodial surface anion channel blockers, osmotic lysis – cell-based, P. falciparum Indochina, OD700, 2 h, primary screen (AID 1155);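 further: lysis reports solute entry through the parasite surface anion channel PSAC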; conditions: P. falciparum Indochina infected erythrocytes, higher = more signal, called active from +8 up or from −8 down
# [5] = changes in parasitized red cell lysis, either direction – P. falciparum Indochina, OD700, 3 h, PSAC antagonist project, primary screen (AID 1156); conditions: P. falciparum-infected erythrocytes, osmotic lysis, higher = more signal, called active from +8 up or from −8 down
# [6] = plasmodial surface anion channel blockers, osmotic lysis – cell-based, P. falciparum Indochina, OD700, 18 h, primary screen (AID 1157); conditions: P. falciparum Indochina infected erythrocytes, osmotic lysis OD700, 18 h; higher = more signal, called active from +8 up or from −8 down
# [7] = S6 kinase pathway phospho-S6 level changes – cell-based, A549, cytoblot, luminescence, serum-stimulated, primary screen (AID 1158); conditions: 5 h, higher = more signal;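 further: serum-stimulated A549 lung adenocarcinoma cells; signal is phosphorylated S6 detected by cytoblot immunostaining with HRP secondary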
# [8] = molecular target: NADPH oxidase 2 (Homo sapiens) (UniProt P04839); test: compounds shifting NOX2 Amplex Red fluorescence – cell-based, HEK293-NOX2, PMA-stimulated, NOX inhibitor project, primary screen (AID 1159); conditions: 45 min, higher = more signal, called active from +8 up or from −8 down; further: test concentration not given here
# [9] = molecular target: NADPH oxidase 4 (Homo sapiens) (UniProt Q9NPH5); test: compounds shifting NOX4 Amplex Red fluorescence – cell-based, HEK293-NOX4, tetracycline-induced, NOX inhibitor project, primary screen (AID 1160); conditions: HEK293-NOX4, Amplex Red H2O2 fluorescence, 45 min; higher = more signal, called active from +8 up or from −8 down
# [10] = molecular target: NADPH oxidase 5 (Homo sapiens) (UniProt Q96PH1); test: compounds shifting NOX5 Amplex Red fluorescence – cell-based, HEK293-NOX5, NOX inhibitor project, primary screen (AID 1161); conditions: HEK293-NOX5, ionomycin, 45 min, higher = more signal
# Sequence of NADPH oxidase 5 (Homo sapiens) (Q96PH1 whole entry, looked up): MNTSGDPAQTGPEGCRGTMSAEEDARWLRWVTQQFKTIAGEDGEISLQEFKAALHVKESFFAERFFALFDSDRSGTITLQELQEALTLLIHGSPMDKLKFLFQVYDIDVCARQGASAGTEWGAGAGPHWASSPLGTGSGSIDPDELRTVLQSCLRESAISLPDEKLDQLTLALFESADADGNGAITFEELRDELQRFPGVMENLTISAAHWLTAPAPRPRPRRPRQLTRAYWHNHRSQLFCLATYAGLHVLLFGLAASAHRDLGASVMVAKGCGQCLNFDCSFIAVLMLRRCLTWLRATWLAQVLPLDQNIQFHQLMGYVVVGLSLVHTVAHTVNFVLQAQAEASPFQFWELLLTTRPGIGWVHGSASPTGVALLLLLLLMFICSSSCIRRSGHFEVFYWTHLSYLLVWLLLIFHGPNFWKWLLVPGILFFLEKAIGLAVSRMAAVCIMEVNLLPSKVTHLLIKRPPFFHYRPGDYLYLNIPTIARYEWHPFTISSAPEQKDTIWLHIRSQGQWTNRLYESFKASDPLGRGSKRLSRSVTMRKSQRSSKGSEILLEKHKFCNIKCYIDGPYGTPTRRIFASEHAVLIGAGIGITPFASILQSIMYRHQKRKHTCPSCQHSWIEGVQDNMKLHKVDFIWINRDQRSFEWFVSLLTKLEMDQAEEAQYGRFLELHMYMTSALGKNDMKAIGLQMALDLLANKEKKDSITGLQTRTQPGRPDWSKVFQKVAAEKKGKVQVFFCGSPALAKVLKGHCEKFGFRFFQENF
# Sequence of NADPH oxidase 4 (Homo sapiens) (Q9NPH5 whole entry, looked up): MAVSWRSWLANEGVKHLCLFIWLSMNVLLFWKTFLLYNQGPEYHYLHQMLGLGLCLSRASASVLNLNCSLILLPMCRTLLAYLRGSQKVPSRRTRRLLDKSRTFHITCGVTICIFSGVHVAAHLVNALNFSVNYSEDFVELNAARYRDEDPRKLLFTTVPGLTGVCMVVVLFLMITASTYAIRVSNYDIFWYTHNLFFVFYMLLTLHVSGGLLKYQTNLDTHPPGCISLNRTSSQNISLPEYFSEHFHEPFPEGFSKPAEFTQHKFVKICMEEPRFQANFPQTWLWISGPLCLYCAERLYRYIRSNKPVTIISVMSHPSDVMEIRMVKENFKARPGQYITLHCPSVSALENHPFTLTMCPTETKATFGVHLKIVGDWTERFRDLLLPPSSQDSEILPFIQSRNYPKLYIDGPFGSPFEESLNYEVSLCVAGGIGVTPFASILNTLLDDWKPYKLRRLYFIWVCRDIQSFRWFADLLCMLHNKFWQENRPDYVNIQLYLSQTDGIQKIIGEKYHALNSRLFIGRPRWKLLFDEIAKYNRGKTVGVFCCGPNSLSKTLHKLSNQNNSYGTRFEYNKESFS
# Sequence of NADPH oxidase 2 (Homo sapiens) (P04839 whole entry, looked up): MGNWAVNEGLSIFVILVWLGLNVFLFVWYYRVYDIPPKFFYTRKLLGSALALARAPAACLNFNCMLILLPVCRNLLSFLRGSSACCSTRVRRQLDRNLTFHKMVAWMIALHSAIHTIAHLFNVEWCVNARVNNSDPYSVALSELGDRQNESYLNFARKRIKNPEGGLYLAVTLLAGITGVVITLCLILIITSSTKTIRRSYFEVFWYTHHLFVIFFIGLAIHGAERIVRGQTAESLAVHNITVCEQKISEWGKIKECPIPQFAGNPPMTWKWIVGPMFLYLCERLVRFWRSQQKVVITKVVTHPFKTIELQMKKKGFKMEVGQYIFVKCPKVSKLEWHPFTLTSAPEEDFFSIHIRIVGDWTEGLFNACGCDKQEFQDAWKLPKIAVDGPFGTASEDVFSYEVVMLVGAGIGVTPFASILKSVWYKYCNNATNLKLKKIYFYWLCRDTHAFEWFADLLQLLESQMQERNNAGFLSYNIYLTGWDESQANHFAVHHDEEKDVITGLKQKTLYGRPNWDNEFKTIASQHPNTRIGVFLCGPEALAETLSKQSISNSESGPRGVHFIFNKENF
Structure (SMILES),z-score [1],composite z-score [2],z-score [3],z-score [4],z-score [5],z-score [6],z-score [7],z-score [8],z-score [9],z-score [10]
CC(c1ccccc1)C(O)C1C=CC2C(=O)N(C)C(=O)C2N1Nc1ccccc1 (stereo not given),-1.14 (inactive),0.146,0.627 (inactive),0.782 (inactive),-0.0204 (inactive),0.999 (inactive),-0.945,-1.51 (inactive),-3.77 (inactive),-3.26
CCOC(=O)C1=CC[C@@H](c2ccccc2F)N(S(=O)(=O)c2ccc(C)cc2)[C@H]1c1ccccc1,-1.33 (inactive),-0.0544,0.353 (inactive),1.17 (inactive),0.0175 (inactive),0.338 (inactive),-0.445,0.941 (inactive),0.6 (inactive),2.18
CCCCC(O)C1C=CC2C(=O)N(C)C(=O)C2N1N(c1ccccc1)c1ccccc1 (stereo not given),-2.15 (inactive),0.475,3.81 (inactive),1 (inactive),1.3 (inactive),0.951 (inactive),-1.05,-0.334 (inactive),-1.98 (inactive),-0.376
CCCC=C(CCC)[C@@H](NC(=O)c1cccs1)c1ccc(C(=O)OC)cc1,-1.24 (inactive),0.911,-1.3 (inactive),-0.864 (inactive),-1.72 (inactive),-1.27 (inactive),1.28,0.0754 (inactive),1.74 (inactive),2.06
CC(C)[Si](C#C[Si](C(C)C)(C(C)C)C(C)C)(O[C@H](c1ccccc1)c1cn(Cc2ccccc2)nn1)C(C)C,1.25 (inactive),0.0997,0.62 (inactive),0.267 (inactive),-0.351 (inactive),0.136 (inactive),-0.25,-0.734 (inactive),-1.17 (inactive),-0.932
COCCOC(=O)N1C(=O)[C@@]2(c3ccccc31)[C@H](C(=O)NC[C@H](O)c1ccccc1)[C@H]1C(=O)O[C@H](c3ccccc3)[C@H](c3ccccc3)N1[C@@H]2c1ccc(O)cc1,0.503 (inactive),-0.671,1.89 (inactive),0.74 (inactive),-0.0724 (inactive),0.786 (inactive),0.315,1.22 (inactive),0.4 (inactive),0.855
COCCOC(=O)N1C(=O)[C@@]2(c3cc(C#CCC(C(=O)OC)C(=O)OC)ccc31)[C@H](c1ccc(OCCO)cc1)N1[C@H](c3ccccc3)[C@H](c3ccccc3)OC(=O)[C@H]1[C@@H]2C(=O)N1CCc2cc(OC)c(OC)cc2C1,-0.0746 (inactive),0.269,6.85 (inactive),2.56 (inactive),0.324 (inactive),1.78 (inactive),-0.215,2.22 (inactive),1.17 (inactive),1.29
CN(C)c1ccc(C(O)C2C=CC3C(=O)NC(=O)C3N2Nc2ccccn2)cc1 (stereo not given),-1.5 (inactive),0.201,0.85 (inactive),0.123 (inactive),-0.693 (inactive),0.408 (inactive),-0.888,-2.21 (inactive),-4.43 (inactive),-4.16
NC(=O)NCC#Cc1ccc2c(c1)[C@]1(C(=O)N2)[C@H](C(=O)N2CCN(c3ncccn3)CC2)[C@H]2C(=O)O[C@H](c3ccccc3)[C@H](c3ccccc3)N2[C@@H]1c1ccc(O)cc1,-1.08 (inactive),0.141,-0.362 (inactive),-0.136 (inactive),0.174 (inactive),-0.302 (inactive),0.435,1.13 (inactive),0.162 (inactive),0.437
COc1ccc([C@H]2OC[C@@H]3C[C@H](Cc4ccccc4)C(=O)N32)cc1,-0.446 (inactive),0.015,1.96 (inactive),0.92 (inactive),-0.356 (inactive),0.284 (inactive),-0.133,0.829 (inactive),0.284 (inactive),0.695
O=C(O)[C@@H]1C[C@@H]2C(=O)N3CCC[C@H]3C(=O)N2[C@@H]1c1ccc(O)cc1,2.3 (inactive),0.266,3.69 (inactive),-0.325 (inactive),-3.21 (inactive),-1.54 (inactive),0.722,-8.21 (active),-4.92 (inactive),-5.18
CC(CO)N1C(=O)[C@]2(C)C3C(=O)OCCC/C=C\[C@H]3OC23C=CCN(c2ccc(Cl)cc2)C(=O)[C@@H]13 (stereo not given in full),0.79 (inactive),-0.062,0.423 (inactive),0.576 (inactive),1.94 (inactive),0.5 (inactive),-0.021,1.25 (inactive),-0.0121 (inactive),1.33
C#CCN([C@@H](Cc1ccccc1)C(=O)OC)[C@@H](/C=C/C1CC1)[C@H](O)Cc1ccccc1,-0.634 (inactive),-0.0538,1.09 (inactive),0.443 (inactive),-0.0572 (inactive),-0.307 (inactive),-0.169,-0.284 (inactive),-0.417 (inactive),-2.34
COc1ccc([Si](C)(C)[C@@H]2[C@@H](CCO)O[C@]3(C(=O)N(Cc4ccccc4)c4ccc(NC(=O)[C@H](C)O)cc43)[C@H]2C)cc1,0.573 (inactive),0.621,12.8 (active),2.77 (inactive),-0.919 (inactive),1.92 (inactive),0.402,0.77 (inactive),0.452 (inactive),1.8
CCOC(=O)C[C@H]1[C@H](OC(=O)c2ccc(C(=O)c3ccccc3)cc2)[C@@H](NC(=O)c2ccc3ccccc3n2)c2cc(OCCCO)ccc2N1C(=O)Cc1ccc(OC)cc1,-1.61 (inactive),0.0782,-0.17 (inactive),0.313 (inactive),1.57 (inactive),0.802 (inactive),0.793,-1.71 (inactive),-0.298 (inactive),-0.856
CC(C)C(CO)N1C(=O)[C@@H]2C3C(=O)OCCC/C=C\[C@H]3OC23C=CCN(c2ccc4ccccc4c2)C(=O)[C@@H]13 (stereo not given in full),-0.546 (inactive),0.0533,1.03 (inactive),0.36 (inactive),0.204 (inactive),0.478 (inactive),-0.428,1.77 (inactive),0.767 (inactive),1.69
COC(=O)c1c(CC[C@@H](CO)NC(=O)N2CCC[C@H]2Cn2cc(C3(O)CCCCC3)nn2)oc(C(C)=O)c1C(=O)OC,-0.955 (inactive),-0.101,1.35 (inactive),0.092 (inactive),1.14 (inactive),0.163 (inactive),-0.0302,-0.645 (inactive),-0.981 (inactive),-1.37
O=C1C2C=CC(C(O)c3ccco3)N(Nc3ccccc3F)C2C(=O)N1c1ccccc1 (stereo not given),-1.72 (inactive),0.361,0.188 (inactive),1.05 (inactive),-0.197 (inactive),0.975 (inactive),-0.754,-0.73 (inactive),0.251 (inactive),-1.64
CCOC(=O)C[C@H]1[C@H](OC(=O)c2ccc(C(=O)c3ccccc3)cc2)[C@@H](NC(=O)c2ccc(-c3ccccc3)cc2)c2cc(OCCCO)ccc2N1C(=O)Cc1ccc(OC)cc1,0.548 (inactive),0.344,11.8 (active),1.62 (inactive),-0.455 (inactive),0.429 (inactive),0.53,-0.44 (inactive),0.397 (inactive),0.501
C=CCNC(=O)[C@@H]1[C@H]2C(=O)O[C@H](c3ccccc3)[C@H](c3ccccc3)N2[C@H](c2ccccc2OCCO)[C@@]12C(=O)N(C(=O)OCCOC)c1ccc(C#CC3(O)CCCCCC3)cc12,0.592 (inactive),0.038,1.95 (inactive),2.02 (inactive),0.167 (inactive),0.996 (inactive),0.152,1.09 (inactive),0.906 (inactive),0.337
